High-throughput results (PubChem)
DT40 TDP1 CPT: DT40-hTDP1 cell growth loss with CPT | chicken DT40 Tdp1-/-;hTDP1 cells + 20 nM CPT, ATP luminescence, 48 h | Potency, µM (series often up to 46.2 µM), inactives show top-dose activity change, negative = growth inhibition, usual class: inhibitors | actives 12% (n = 420,000); also: nearly all actives have a fitted effect of over 55% in size
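Chicken DT40 Tdp1-/- cells stably complemented with human TDP1 were seeded at 400 cells/well in medium containing 20 nM camptothecin, exposed to pin-transferred compounds, and grown at 37 °C for at least 48 hr. Viability was read as ATP luminescence.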
DT40 TDP1 no CPT: qHTS for Inhibitors of human tyrosyl-DNA phosphodiesterase 1 (TDP1): qHTS in cells in absence of CPT; DT40 Tdp1-/- hTDP1 cells, no CPT, ATP luminescence, 48 h; Potency, µM (top dose mostly 46.2 µM), inactives show top-dose activity change, negative = growth inhibition, most hits filed as inhibitors; actives 15% (n = 420,000); also: nearly all actives have a fitted effect of over 55% in size
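A cellular qHTS used chicken DT40 cells lacking endogenous Tdp1 but carrying stably transfected human TDP1. Compounds were applied without camptothecin, and cell growth kinetics were judged by ATP-dependent luminescence after ≥48 hr.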
Gal4-VP16 FLuc: inhibits Gal4-VP16 luciferase reporter, ROR gamma counter-screen; Drosophila S2 Gal4-VP16 UAS-luciferase, luminescence, 20 h; Potency, µM (top dose mostly 53.6 µM), for the others: at the top dose activity, negative = inhibition, actives largely listed as inhibitors; actives 3.5% (n = 310,000);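 also: Gal4-VP16 expression switched on by copper sulfate through the metallothionein promoter; nearly all actives have a fitted effect of over 50% in size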
RORgamma inh: inhibitors of mouse ROR gamma transcriptional activity; actives 5.4% (n = 310,000); P51450; Drosophila S2 Gal4-RORgamma UAS-luciferase reporter, 20 h; Potency, µM (highest dose often 53.6 µM), without a hit: at the highest dose activity change, negative = inhibition, usual class: inhibitors; also: nearly all actives have a fitted effect of over 60% in size
Target sequence (P51450 whole entry, looked up, the tested form may be a part): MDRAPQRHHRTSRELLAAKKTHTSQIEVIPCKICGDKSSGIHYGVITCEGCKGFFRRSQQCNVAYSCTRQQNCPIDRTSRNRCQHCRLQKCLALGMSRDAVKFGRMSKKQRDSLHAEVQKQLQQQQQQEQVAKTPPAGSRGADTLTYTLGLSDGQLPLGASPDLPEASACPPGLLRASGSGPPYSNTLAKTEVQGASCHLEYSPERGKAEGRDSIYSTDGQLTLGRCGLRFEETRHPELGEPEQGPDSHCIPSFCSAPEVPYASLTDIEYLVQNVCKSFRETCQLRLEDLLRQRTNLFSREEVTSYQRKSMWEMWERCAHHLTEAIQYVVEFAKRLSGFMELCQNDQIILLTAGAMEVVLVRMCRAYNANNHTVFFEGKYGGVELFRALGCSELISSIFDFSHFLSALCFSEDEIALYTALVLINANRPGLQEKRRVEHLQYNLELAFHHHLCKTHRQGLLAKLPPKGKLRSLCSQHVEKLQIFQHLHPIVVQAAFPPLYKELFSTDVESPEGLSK
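Luciferase reporter read in Schneider cells carrying Gal4-RORγ (mouse) and UAS-Photinus luciferase; cells given compound 1 h before 700 uM copper sulfate induction, then incubated 20 h at ambient temperature.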
TDP1 block: TDP1 (human) enzyme inhibition | Q9NUW8 | recombinant TDP1, AlphaScreen DNA substrate cleavage | Potency, µM (doses to about 130 µM), for inactives: at the top dose activity change, negative = inhibition, actives largely listed as inhibitors | actives 0.28% (n = 350,000) | AID 485290; also: nearly all actives have a fitted effect of over 40% in size
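AlphaScreen read-out: signal falls as enzyme removes the 3' tyrosine-FITC from a 5'-biotinylated DNA oligo (15 nM, 5 min, RT). Enzyme was E. coli-made recombinant Tdp1 at 1 nM, exposed to compound for 15 min beforehand; beads 10 ug/ml, 10 min.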
Numbers without * were called inactive; u = inconclusive; x = no result given; [ ] = dose if it differs, or a comment. Rows were chosen to be rich in hits. Some 19% of all compounds tested hit in one or more screens of this group. Calls follow the shape of the dose curve; as a rule, active = well fitted curve in the direction sought with a large enough effect; inconclusive = small, poorly fitted or top-dose-only effect, or another doubt; inactive = no such curve, though single readings can be large; an effect the other way counts as inactive or inconclusive. % is scaled to controls: 0 for no effect and ±100 for the full control effect; potency is read from the fitted curve at half-maximal effect.

SMILES	DT40 TDP1 CPT	DT40 TDP1 no CPT	Gal4-VP16 FLuc	RORgamma inh	TDP1 block
CCNc1nc2c(c(=O)[nH]c(=O)n2C)n1CC(C)C	5%	-8%	1%	-23%	-3%
C=CCNc1nc(N)c([N+](=O)[O-])c(NCc2ccccc2)n1	-8%	-24%	-13%	-20%	x
COc1ccccc1CCc1nnc(CCC(=O)NCC(C)Oc2cccnc2)o1 (stereo not drawn)	-17%	8%	-5%	-19%	-3%
O=C(Nc1cnn(Cc2ccc(F)cc2)c1)C(c1ccccc1)c1ccccc1	u	21µM*	-1%	34%	5%
CC(C)(C)OC(=O)N1CC=C2C(C#N)=C(N)C(C#N)(C#N)C(c3cccs3)C2C1 (stereo not drawn)	u	23µM*	u	-99%	7%
CC(C)n1c(N2CCN(CC(=O)NCc3cccs3)CC2)nc2ccccc21	u	u	3%	22%	12%
Cc1c(C)c2ccc(OC(C)C(=O)N3CC[C@@]4(O)CCCC[C@H]4C3)c(C)c2oc1=O (stereo partly drawn)	u	u	5%	-29%	x
CCOc1ccc2[nH]c3c(NCC(C)C)ncnc3c2c1	u	26µM*	u	10%	x
COc1cccc(NC(=O)c2c(C(=O)Nc3ccccc3)sc3nc(C)cc(=O)n23)c1	-21%	-2%	x	x	0%
O=C(OCc1cn([C@@H]2CN(CC3CCCCC3)[C@@H](c3ccccc3)C[C@H]2O)nn1)c1ccccc1	u	18µM*	x	x	x
O=C(Nc1ccccc1O)c1cc(S(=O)(=O)N2CCCC2)ccc1Cl	u	21µM*	x	x	0%[12.3 µM]
O=S(=O)(c1ccccc1)N1CCN(C(=S)Nc2ccccc2Cl)CC1	5%	-16%	u	-8%	2%[56.1 µM]
CC(O)c1nc2ccccc2n1C(C)c1ccccc1 (stereo not drawn)	-28%	u	-3%	u	x
CCOc1ccc(-n2nc3ccc(NC(=O)COc4ccccc4C)cc3n2)cc1	u	18µM*	x	x	0%[12.3 µM]
O=C(NNC(=O)C1CCCCC1)c1cnccn1	-16%	u	-10%	-25%	6%
O=C(c1ccccc1F)N1c2nc(-c3ccco3)nn2C2(CCCCC2)[C@@H]2CCCC[C@@H]21	u	18µM*	x	x	3%
CCCCN(C(=O)CSc1nnnn1-c1ccccc1OC)C1CCS(=O)(=O)C1 (stereo not drawn)	-1%	-6%	x	x	x
COc1cccc(Cn2c(=O)n(CC3CCC(C(=O)N4CCOCC4)CC3)c(=O)c3sccc32)c1 (stereo not drawn)	u	21µM*	x	x	11%
COc1cccc(NC(=S)N/N=C2\CC(C)(C)Oc3ccc(O)cc32)c1	u	u	4.5µM*	7.1µM*	7%
COc1cc2c(cc1OC)CN(C(=O)c1ccc3nc[nH]c3c1)CC2	3.3µM*	3.3µM*	-11%	-4%	6%
CCCCC1CCC(CCCC(C)CCC(=O)O)CC1 (stereo not drawn)	0%	-3%	x	x	5%[12.3 µM]
Cc1ccc(Cl)cc1N1CCN(S(=O)(=O)c2c(C)[nH]c(C)c2C(=O)N2CCCCC2)CC1	16µM*	u	1%	10%	9%
O=S(=O)(c1ccccc1)c1cc(O)ccc1O	3.3µM*	7.3µM*	4%	19%	6%
O=C1C2C3c4ccccc4C(c4ccccc43)[C@@H]2C(=O)N1c1cccnc1 (stereo partly drawn)	u	23µM*	-1%	0%	1%
O=C(/C=C/c1ccc(F)cc1)NCCCn1ccnc1	-4%	15%	-1%	20%	x
SMILES	DT40 TDP1 CPT	DT40 TDP1 no CPT	Gal4-VP16 FLuc	RORgamma inh	TDP1 block
COc1cccc(-c2cc(C(F)(F)F)n3ncc(C(=O)OC(C)C)c3n2)c1	-16%	-9%	x	x	-1%
Cc1cccn2c(=O)c(/C=C(\C#N)C(=O)NC3CCS(=O)(=O)C3)c(Oc3ccc(F)cc3)nc12 (stereo not drawn)	u	21µM*	-7%	39%	-6%
CN1CCC(OC(c2ccccc2)c2ccc(Cl)cc2)C1 (stereo not drawn)	u	21µM*	x	x	x
N=C1SCC(=O)N1/N=C/c1ccccc1	-7%	-11%	u	11µM*	2%
CCOc1ccccc1NS(=O)(=O)c1ccc(-c2cnc(C3CC3)o2)cc1	0.0082µM*	0.023µM*	-10%	u	3%
O=C(Oc1cc(=O)oc2ccccc12)c1cccnc1Cl	2%	2%	-5%	-20%	8%
CCn1cc(C2=NCC(C)O2)c2ccccc21 (stereo not drawn)	u	-24%	u	18µM*	7%
Cc1cc(C)n(/N=C/c2cccc(O)c2)c(=O)c1C(N)=O	2%	0%	-4%	-30%	2%
CCSc1ncc(Cl)c(C(=O)Nc2ccccc2OC)n1	-1%	6%	-1%	-44%	x
NS(=O)(=O)c1ccc(Cl)c(S(N)(=O)=O)c1	2%	-4%	5%	2%[10 µM]	0%
O=C(Nc1nnc(C2=COCCO2)o1)c1cccc([N+](=O)[O-])c1	-8%	-6%	4µM*	1µM*	0%
CC(=O)N1C2=CCCC3CCCCC23c2ccccc21 (stereo not drawn)	21µM*	26µM*	x	x	x
O=C(NCC1(c2ccccc2)CCCC1)c1ccco1	-65%	15µM*	8%	15%	3%
COc1ccc(-c2cc(C(F)(F)F)n3nc(C(=O)N4CCN(C(=O)c5ccco5)CC4)cc3n2)cc1	15µM*	21µM*	-2%	0%	x
Nc1ncc([N+](=O)[O-])c(N2CCCCCC2)n1	u	-30%	-22%	11µM*	6%
Cc1ccc(C)c(Nc2nnc(-c3ccc(C)c(S(=O)(=O)N4CCN(C)CC4)c3)c3ccccc23)c1	u	23µM*	x	x	x
COc1ccccc1C(=O)NCCC(=O)NCCC12CC3CC(CC(C3)C1)C2	u	u	0%	4%	1%
C=CCNC(=O)C1CCN(S(=O)(=O)c2ccccc2)CC1	-24%	-13%	-3%	42%	0%
O=C(NNc1ccccc1)Nc1ccccc1F	u	7.3µM*	3%	14%	12%
COCc1nnc(NC(=O)CSc2ccccc2)s1	-4%	-13%	-27%	u	3%
CCOc1cc(CNCCCN2CCOCC2)cc(Br)c1OCC(=O)Nc1cccc(C(F)(F)F)c1	5.2µM*	4.1µM*	u	u	0%
Cc1cccc(C)c1NCC(=O)N1CCN(Cc2ccccc2)CC1	u	u	-4%	-4%	x
O=C1NC[C@H](CC2CCCCC2)N(CC2CCCCC2)C1=O	-8%	-13%	x	x	x
O=C(Nc1cccc(-c2nc3ncccc3o2)c1)c1sc2ccccc2c1Cl	10µM*	u	-2%	-13%	4%
O=C(Nc1nnc(-c2ccc3c(c2)CCCC3)o1)c1ccccc1Cl	u	16µM*	0.79µM*	1.3µM*	9%
